# ELG1 genotoxic: inducers of genotoxicity in HEK293T ELG1-luciferase cells; HEK293T ELG1-luciferase reporter, luminescence, 16 h; Potency, µM (highest dose often 46 µM), for inactives: at the highest dose activity change, positive = activation, most hits filed as activators; 330,000 compounds, 1.3% hits; AID 504466; also: % of control where 0% means no effect; nearly all actives have a fitted effect of over 60% in size
#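 Genotoxic stress is detected as increased luminescence from luciferase-tagged ELG1 in HEK293T cells, measured with ONE-Glo after a 16 hr treatment at 37 °C.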
# NPC1 promoter act: activators of NPC1 promoter. Potency, µM (doses to about 9.22 µM), without a hit: top-dose activation, actives largely listed as activators. Huh7 NPC1 promoter luciferase reporter, 24 h. 320,000 compounds, 2.4% hits; also: % of control where 0% means no effect; nearly all actives have a fitted effect of over 60% in size
#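 Huh7 cells stably carrying NPC1 promoter–luciferase, plated in Opti-MEM with 10% FBS for 2 h, were exposed to compound in DMSO for 24 h at 37 °C; luciferase reagent was added for 10 min and luminescence read.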
# Rab9 prom act: Rab9 promoter activation | 320,000 compounds, 2.8% hits | Potency, µM (doses to about 9.22 µM), without a hit: top-dose activation, negative = inhibition, most hits filed as activators | Huh7 Rab9 promoter-luciferase reporter, luminescence, 24 h; also: % of control where 0% means no effect; nearly all actives have a fitted effect of over 60% in size
#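 Huh7 cells stably carrying Rab9 promoter–luciferase reporter, plated 1500 cells/well, compound added after 2 h and incubated 24 h at 37 °C; luciferase luminescence then read after 10 min with detection reagent.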
# SMN2 splice enh: SMN2 splice variant enhancement. AID 1458. 210,000 compounds, 2.8% hits. Potency, µM (series often up to 46.1 µM), for the others: at the highest dose activity change, positive = activation, most hits filed as activators. HEK293 SMN2-luciferase splicing reporter, luminescence, 30-36 h; also: % of control where 0% means no effect; nearly all actives have a fitted effect of over 55% in size
#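 HEK293 cells carry an SMN2 minigene-luciferase reporter in which exon 7 inclusion puts luciferase in frame. Cells were seeded at 2000 cells/well, attached for 10-12 hours, then exposed to compounds for 30-36 hours at 37C before ONE-Glo luminescence.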
# Luc counter: blocks Kinase-Glo luciferase, a counter-screen artifact. Potency, µM (series often up to 38.3 µM), for inactives: top-dose activity change, negative = inhibition, most hits filed as inhibitors. AID 1379. Kinase-Glo luciferase, ATP luminescence, 8 min. 200,000 compounds, 0.28% hits; also: % is scaled to controls: 0 for no effect and ±100 for the full control effect; nearly all actives have a fitted effect of over 60% in size
#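 Compounds were added to a substrate mix at pH 7.2 (50 mM imidazole, 10 uM ATP, within the enzyme's linear range), followed by Kinase-Glo detection reagent; luminescence was measured after 8 minutes at ambient temperature.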
# FLuc counter: counter-screen for miR-21 project: firefly luciferase inhibitors or activators; AID 588342; 360,000 compounds, 6.9% hits; Potency, µM (highest dose often 57.5 µM), without a hit: at the highest dose activity change, negative = inhibition, usual class: inhibitors; purified FLuc, Km substrates, luminescence inhibition; P08659;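 also: plate controls were vehicle for no effect and reference inhibitor for full effect; nearly all actives have a fitted effect of over 55% in size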
# Target sequence (P08659 whole entry, looked up): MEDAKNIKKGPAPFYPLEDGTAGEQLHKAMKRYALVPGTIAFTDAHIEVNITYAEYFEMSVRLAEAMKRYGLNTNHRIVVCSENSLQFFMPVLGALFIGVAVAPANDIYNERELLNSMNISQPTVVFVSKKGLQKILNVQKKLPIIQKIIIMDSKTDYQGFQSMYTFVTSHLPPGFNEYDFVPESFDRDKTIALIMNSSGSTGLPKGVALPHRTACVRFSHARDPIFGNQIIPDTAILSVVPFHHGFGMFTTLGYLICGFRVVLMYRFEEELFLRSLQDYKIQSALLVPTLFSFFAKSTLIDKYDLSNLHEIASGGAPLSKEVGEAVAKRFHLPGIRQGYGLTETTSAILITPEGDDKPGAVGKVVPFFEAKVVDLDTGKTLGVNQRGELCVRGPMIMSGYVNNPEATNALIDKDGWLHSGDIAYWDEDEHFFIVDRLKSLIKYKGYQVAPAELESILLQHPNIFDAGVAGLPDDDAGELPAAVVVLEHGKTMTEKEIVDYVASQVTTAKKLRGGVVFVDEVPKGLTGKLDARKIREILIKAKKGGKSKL
#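 Purified P. pyralis luciferase (10nM final) with 10uM D-luciferin and 10uM ATP (Km levels) in 50mM Tris acetate pH 7.5, 10mM Mg acetate, 0.01% Tween-20, 0.05% BSA; qHTS 6-point titration, ~60 µM downward; luminescence read.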
# Active calls of the source: *; ? = inconclusive; · = no result given; [ ] = another dose, or the depositor's remark. This is a sample that favours compounds with a hit; in the whole collection about 7.5% have one here. Calls follow the shape of the dose curve; as a rule, active = well fitted curve in the direction sought with a large enough effect; inconclusive = small, poorly fitted or top-dose-only effect, or another doubt; inactive = no such curve, though single readings can be large; an effect the other way counts as inactive or inconclusive. Potency is read from the fitted curve at half-maximal effect.
SMILES,ELG1 genotoxic,NPC1 promoter act,Rab9 prom act,SMN2 splice enh,Luc counter,FLuc counter
CC(=O)c1c(C)oc2c1cc(O)c1ccccc12,5%,0%,7%,·,·,-8%
COc1ccc(-c2nc(SCC(=O)Nc3ccc4c(c3)OCCO4)c(-c3ccccc3)[nH]2)cc1,·,·,·,-22%,·,6µM*
Cc1ccc(NC(=O)Nc2ccc(Cl)c(Cl)c2)nc1,?,?,4.5µM*,·,·,?
CCSc1cc(C)nc2c(-c3ccccc3)cnn12,9.2µM*,-6%,-4%,·,·,3µM*
Cc1ccc(NC(=O)CC(C)S(=O)(=O)c2ccc3c(c2)NC(=O)CO3)cc1Cl (stereo unspecified),·,·,·,·,·,2%
Cc1ccc(-c2nc3cc(C(C)C)ccc3o2)cc1NC(=O)c1cc([N+](=O)[O-])ccc1N1CCOCC1,·,·,·,-46%,·,1.3µM*
O=[N+]([O-])c1cccc(/C=N/N=C\c2ccccc2)c1,8%,2%,-2%,·,·,3.4µM*
CCS(=O)(=O)NCc1cn2c(C)csc2n1,3%,5%,-4%,2%,-5%,-1%
Cc1cc([N+](=O)[O-])ccc1N=Nc1c(N)[nH]n(-c2ccccc2)c1=O,-1%,8%,-2%,2%,-4%,-6%
CN(C)c1ccc(N/C=C/C(=O)C(C)(C)C)cc1,?,4%,28%,-27%,16%,5.4µM*
Cc1cccc(/C(N)=N/OC(=O)c2ccc(Br)o2)c1,?,22%,2%,?,-14%,4.3µM*
Cc1[nH]n(-c2ccccc2)c(=O)c1N=Nc1cccc(C(=O)O)c1,?,?,1.1µM*,·,·,0.27µM*
Cc1c(C(=O)Nc2cc(F)ccc2F)sc2nc3n(c(=O)c12)CCCCC3,16µM*,2.8µM*,1.6µM*,·,·,-7%
Nc1ccc(C(=O)N/N=C/c2cn(Cc3cccc(F)c3)c3ccccc23)cc1,1%,0%,1%,·,·,24µM*
O=C(Nc1ccc2oc(-c3ccccc3F)nc2c1)c1ccccc1Cl,·,·,·,14µM*,·,3.4µM*
N=c1oc2cc(O)ccc2cc1C(=O)Nc1ccc(Br)cc1,17%,1.8µM*,1.4µM*,·,·,2.7µM*
Cc1ccc(NC(=O)Nc2nnc(N(CC(C)C)CC(C)C)s2)cc1Cl,·,·,·,·,·,-17%
COC(=O)Cc1csc(Nc2ccccc2Cl)n1,?,?,3.5µM*,?,-1%,19µM*
CC1=C(C(=O)Nc2ccccc2C)C(c2cccnc2)n2nc(SCc3ccccc3F)nc2N1 (stereo unspecified),·,·,·,5%,·,0%
C/C(=N\NC(=O)c1c(Cl)c(C)nn1C)c1cccc(NC(=O)C2CCCC2)c1,-4%,-3%,2%,·,·,17µM*
COc1cccc(C(=O)NCCOc2cc(C)cc(C)c2)c1,2%,1%,-4%,-1%,1%,?
Cc1ccc2nc(NC(=O)Cc3cccs3)sc2c1,?,2.2µM*,?,?,-4%,8.5µM*
CC(=O)Cc1nsc(NC(=O)c2cc(-c3ccc(Cl)c(Cl)c3)oc2C)n1,0%,-3%,-1%,-5%,0%,-2%
O=C(CN1C(=O)/C(=C\c2cccc(Br)c2)Oc2ccccc21)NCCCN1CCOCC1,0%[9.26 µM],-1%,-6%,·,·,6.7µM*
CCCC(O)c1nc2ccccc2n1CCCOc1ccc(Cl)cc1 (stereo unspecified),·,·,·,·,·,0%
SMILES,ELG1 genotoxic,NPC1 promoter act,Rab9 prom act,SMN2 splice enh,Luc counter,FLuc counter
CCC(C(=O)N1CCN(c2ccccc2F)CC1)n1nc(C)c2sc3ccccc3c2c1=O (stereo unspecified),·,·,·,·,·,15µM*
O=C(Nc1ccc2oc(-c3ccncc3)nc2c1)c1ccccc1Cl,·,·,·,0%,·,?
CC1=NN(c2ccccc2)C(=O)C1C(=O)c1ccccc1 (stereo unspecified),-5%,-1%,-3%,-4%,2%,-13%
O=C(NC1=NCCS1)c1ccc(Br)s1,7.3µM*,3.5µM*,3.5µM*,11µM*,-3%,7.6µM*
COc1ccc2c(c1)[C@]1(C)CCC(=O)C[C@H]1CC2,·,·,·,1%,-2%,·
COc1ccc(CSC2=C(C#N)C(=O)NC3(CCCCC3)S2)cc1,·,·,·,-4%[9.22 µM],-3%[7.66 µM],·
COc1ccc(OCc2cc(C(=O)N(C)C3CCOCC3)no2)c2ccccc12,12%,?,?,·,·,15µM*
COC(=O)c1ccccc1NS(=O)(=O)c1c(C)noc1C,-1%,2%,4%,·,·,1%
Cc1cc(NS(=O)(=O)c2ccc(Nc3nc(-c4ccc(C)c(C)c4)cs3)cc2)no1,-3%,-2%,-2%,-16%,3%,?
O=C(CSc1nnc(NC(=O)c2ccco2)s1)Nc1ccccc1,15%,13%,1%,?,-3%,21µM*
CCC(C(=O)Nc1ccc(C(=O)OC)cc1)n1nc(-c2ccc(C)c(C)c2)ccc1=O (stereo unspecified),·,·,·,·,·,-9%
COc1ccc2oc(=N)c(C(=O)Nc3ccccc3Cl)cc2c1,?,3.5µM*,2.5µM*,·,·,0.54µM*
Cc1cc(C(=O)Nc2ccc3c(c2)OCO3)no1,-19%,0%,1%,·,·,-5%
COc1ccc(C(=O)n2nc(C)cc2Nc2ccccc2)cc1,23µM*,15%,27%,0%,-2%,11µM*
OC1CCN(c2c3c(nc4cc(-c5ccc(F)cc5)nn24)CCC3)CC1,-10%,14%,3%,-7%,-1%,?
Cc1cccc(C(=O)N[C@H](C(=O)Nc2ncc(C)s2)C(C)C)c1,?,-21%,-31%,14µM*,4%,-9%
Nc1n[nH]c(N)c1N=Nc1ccc(Cl)cc1Cl,?,17%,3%,·,2%,13µM*
COc1ccc(-n2ncc3c(NC(C)(C)CO)ncnc32)cc1,·,·,·,·,·,4.8µM*
CCSc1cc(C)nc2c(-c3ccc(Cl)cc3)c(C)nn12,1%,-3%,-1%,-12%,-5%,-1%
Cc1ccccc1C(=O)NNC(=S)NC(=O)c1ccc(Cl)cc1Cl,-3%,0%,1%,10%,1%,2%
CN(C)S(=O)(=O)c1cccc(COc2cccnc2[N+](=O)[O-])c1,-3%,-30%,-1%,·,·,-1%
